From PubChem BioAssay (Tox21) come the findings set out here.

Where “and” joins values, the source holds several entries; their conditions need not be identical. Identical values can stand only once. Records with an inconclusive call do not appear. A number with no mark means an inactive call. Calls of active or inactive are those of the source. Calls come from the whole dose curve; as a rule, active = well fitted activation curve with a large enough effect in the repeat runs; inconclusive = weak or mixed curves; inactive = flat fitted curve, though single readings scatter.
% is set by controls: 0 for no effect and ±100 for the full control effect; potency is the fitted concentration of half-maximal effect.

The nature of this test: A CellTox Green Cytotoxicity Assay to monitor cytotoxicity in HEK293 cells - 32 hour (AID 1224881). Note: nearly all actives have a fitted effect of over 40% in size. To be noted: CellTox Green fluorescence; series mostly up to 76.8 µM; cytotoxicity increase: at the top concentration. From the text:
National Center for Advancing Translational Sciences [NCATS]
NIH Chemical Genomics Center [NCGC]
U.S. Environmental Protection Agency [EPA]
National Institutes of Environmental Health Sciences [NIEHS]
National Toxicology Program [NTP]
Cell-based models are critical for drug discovery. Determining the natural cytotoxic effects resulting from test compounds is an essential research activity. A CellTox Green Cytotoxicity Assay to monitor cytotoxicity in real time of continues cell culture during 40 hours of the compound treatment was used to screen Tox21 10K library compounds in Hek293 cells. CellTox Green Cytotoxicity Assay is a nonlytic, homogeneous, biofluorescent method to measure cytotoxicity in cell culture after experimental manipulation. The assay system uses a proprietary asymmetric cyanine dye that is excluded from viable cells but preferentially stains the dead cell's DNA. […] Viable cells produce no appreciable increases in fluorescence. Therefore, the fluorescence signal produced by the binding interaction with dead cell DNA is proportional to cytotoxicity.
The mixture of Hek293 cell suspension and reagents were dispensed at 600cells/6 ul/well in 1536-well tissue culture treated black solid bottom plates using a Multidrop dispenser. After the assay plates were incubated at a 37 C/5% CO2 incubator for 5 hours, 23 nL of compounds dissolved in DMSO, positive and negative controls was transferred to the assay plate by a pintool work station. The plates were incubated at 37 C for 40 hours. The fluorescence intensity were measured at 0h, 8h, 16h, 24h, 32h and 40h time points using ViewLux plate reader during compound treatment.
Take `Cc1ccc2cc3c(ccc4ccccc43)c3c2c1CC3`: the “cytotoxicity increase” value was 26% [at 35.3 µM]. Consider `CC(O)C(=O)[O][Hg][c]1ccccc1` (stereo not given), for which the Potency was 3.09 µM (active). On the same count and under the same terms, the same measure for `[O]=[Cr](=[O])([OH])[O][Cr](=[O])(=[O])[OH]`: “inactive”. Regarding `[O-][Cl+3]([O-])([O-])O`, the “cytotoxicity increase” value is -7.29%.

For the compound `ClC1=C(Cl)[C@]2(Cl)[C@@H]3[C@H]4C[C@H]([C@@H]5O[C@H]45)[C@@H]3[C@@]1(Cl)C2(Cl)Cl`, the “cytotoxicity increase” value was -1.8%. The same measure, in the same setting: the same measure for `Nc1cc(Cl)ccc1Cl`: 0.825%; for `CN1[C@@H]2CC[C@H]1CC(O)C2` (stereo not given in full): 13.7%; for `C#CCC1=C(C)C(OC(=O)C2C(C=C(C)C)C2(C)C)CC1=O` (stereo not given): -6.28%. On to `CNC(=O)Oc1cc(C)cc(C(C)C)c1`, for which the “cytotoxicity increase” value is -0.197%. Take `Nc1nc(N)c(N)c(N)n1`: the Potency was 49.2 µM (active). Take `C1=CCC=C1`: the “cytotoxicity increase” value is -13.8%. Same read-out and setting: for `O.O.O.O.O.O.O.O=S(=O)([O-])[O-].[Co+2]` the value was -19.1%. Still for that read-out and setting: the same measure for `COP(=S)(NC(C)C)Oc1ccc(C)cc1[N+](=O)[O-]` (stereo not given): -2.75%; for `CC(C)=CC1C(C(=O)OC(C#N)c2cccc(Oc3ccccc3)c2)C1(C)C` (stereo not given): 1.79%.

For the compound `O=[N+]([O-])[O-].[Tl+]`, the “cytotoxicity increase” value is -0.366%. Take `CCCN`: the “cytotoxicity increase” value was -1.06%. With `CC(C)c1c(CN(C)C(C)Cc2ccccc2)n(C)n(-c2ccccc2)c1=O` (stereo not given), the “cytotoxicity increase” value is 2.9% [at 35.3 µM]. Consider `O=C1C(Cl)=C(Cl)C(=O)C(Cl)=C1Cl`, for which the Potency is 21.8 µM (active) and 21.9 µM (active). As for `CC1(C)C(C=C(Cl)Cl)C1C(=O)OC(C#N)c1ccc(F)c(Oc2ccccc2)c1` (stereo not given), the “cytotoxicity increase” value was -11.4%. Still for that read-out and setting: for `COP(=S)(OC)Oc1nc(Cl)c(Cl)cc1Cl` the value was -2.5%; for `CC(=O)[O-].CC(=O)[O-].O.O.O.[Pb+2]`, -18.2%; for `CCN(CC)CCc1c[nH]c2ccccc12`, -14.3%.

Regarding `Oc1cc(Cl)c(Cl)c(Cl)c1Cl`, the “cytotoxicity increase” value is 23.6%. With `Cc1cc2c3c(c1)C(c1ccccc1)=N[C@@H](NC(=O)c1ccncc1)C(=O)N3CC2`, the “cytotoxicity increase” value was -1.35%. Take `O=C(Cl)c1ccccc1F`: the “cytotoxicity increase” value was -1.01%. On the same count and under the same terms, for `CC[N+]1(CC)CCC(OC(=O)C(O)(c2ccccc2)c2ccccc2)C1` (stereo not given) the value was -9.78% [at 35.3 µM]; for `CCCCC(CC)COC(=O)OOC(C)(C)C` (stereo not given), 12.6%. On the same count and under the same terms, the same measure for `BrCC(Br)(Br)Br`: 27%; for `Nc1c(Cl)c(Cl)c(Cl)c(Cl)c1Cl`: 1.35%. On to `CCC[CH2][Sn]([CH2]CCC)([CH2]CCC)[O][Sn]([CH2]CCC)([CH2]CCC)[CH2]CCC`, for which the Potency was 0.339 µM (active).

For `CSC1=N[C@@](C)(c2ccccc2)C(=O)N1Nc1ccccc1`, the “cytotoxicity increase” value is 1.65%. On the same count and under the same terms, for `CCCCC/C=C\C/C=C\C/C=C\C/C=C\CCCC(=O)NCC(=O)O` the value was 7.12% [at 35.3 µM]. For the compound `CCOP(=O)(OCC)Oc1nc(Cl)c(Cl)cc1Cl`, the “cytotoxicity increase” value was -2.01%. Still for that read-out and setting: the same measure for `CN1C(=O)[C@@H](NC(=O)c2cc3ccccc3[nH]2)N=C(c2ccccc2)c2ccccc21`: -12% [at 35.3 µM]. The same measure, in the same setting: for `CO/N=C(/C1=NOCCO1)c1ccccc1Oc1ncnc(Oc2ccccc2Cl)c1F` the value was 2.71%; for `ClSC(Cl)(Cl)Cl`, 3.92%; for `C[C@H]1[C@H](c2ccc(Cl)cc2)SC(=O)N1C(=O)NC1CCCCC1`, 17%. Regarding `CN1CCc2cc3c(cc2C1O)OCO3` (stereo not given), the “cytotoxicity increase” value is 0.125%. On the same count and under the same terms, the same measure for `Nc1ccc(Cl)cc1C(=O)c1ccccc1F`: 0.734% [at 35.3 µM]; for `C#CCO`: -0.663%.
